Active and inactive are the calls of the source.
Each compound was assayed on XIP peptide (Xip251-270) binding (assay: small-molecule binders of XIP peptide, primary screen, biochemical, small-molecule microarray, fluorescence 635/667 nm, 0.1 µg/mL protein (AID 1182)). Conditions: fluorescent protein binding, 635 nm, higher = more signal, called active from +8 up or from −8 down.

Composite z-score, inactive:
COc1cc(OC)c(C(O)C2C=CC3C(=O)N(c4ccccc4)C(=O)C3N2Nc2ccc(C(C)C)cc2)cc1Br (stereo not drawn) 0.242
CC(C)c1nc2cc(Br)ccc2c(=O)o1 0.697
CN1C(=O)[C@@H]2[C@@H](CC(COc3ccccc3)=C3[C@@H](CCc4ccccc4)OB(O)C[C@@H]32)C1=O 0.106
O=C(NCCN1CCOCC1)[C@@H]1c2ccccc2C(=O)N(Cc2ccc(OC(F)(F)F)cc2)[C@H]1c1ccc(CO)cc1 0.441
CN(C)c1ccc(C(O)C2C=CC3C(=O)N(Cc4ccccc4)C(=O)C3N2n2cnnc2)cc1 (stereo not drawn) 3
CC(C)C(O)C1C=CC2C(=O)NC(=O)C2N1Nc1ccccn1 (stereo not drawn) 0.163
COc1ccc([Si](C)(C)[C@@H]2[C@@H](CC(=O)N3Cc4ccccc4C[C@H]3CO)O[C@]3(C(=O)N(Cc4ccc(N5CCOC5=O)cc4)c4ccccc43)[C@H]2C)cc1 2.28
COCCOC(=O)N1C(=O)[C@@]2(c3cc(C#CCC(C(=O)OC)C(=O)OC)ccc31)[C@H](C(=O)Nc1nc3ccccc3s1)[C@H]1C(=O)O[C@H](c3ccccc3)[C@H](c3ccccc3)N1[C@@H]2c1ccc(O)cc1 0.224
COc1cc(CO)cc(I)c1O[C@H]1C=C(C(=O)NCCO)C[C@@H](NC2CCCCCC2)[C@@H]1O 0.509
O=C(NC1CC1)[C@@H]1c2ccccc2C(=O)N(Cc2ccc(OC(F)(F)F)cc2)[C@H]1c1ccc(CO)cc1 2.46
CCOC(=O)C1=CC[C@@H](c2ccc(OC)cc2)N(S(=O)(=O)c2ccc(C)cc2)[C@H]1CC 0.441
CC1CC/C=C\[C@H]2OC34C=CCN(C(C)(C)C)C(=O)[C@H]3N(CCCO)C(=O)[C@@H]4C2C(=O)O1 (stereo partly drawn) 0.453
C=C(C)[C@@H]1CC=C(C(O)C2C=CC3C(=O)N(c4ccccc4)C(=O)C3N2Nc2ccc([N+](=O)[O-])cc2)CC1 (stereo partly drawn) 0.26
C=CCOC(=O)[C@@H]1[C@H]2C(=O)O[C@H](c3ccccc3)[C@H](c3ccccc3)N2[C@H](c2ccc(OCCOC(=O)[C@H]3C[C@H]4C(=O)NCC(=O)N4[C@H]3c3cccc(OCCO)c3)cc2)[C@@]12C(=O)Nc1ccc(I)cc12 0.604
COC(=O)[C@H](Cc1ccccc1)N1CC2=CCCC=C[C@@H]2[C@H]1[C@H](O)Cc1ccccc1 0.444
CC(=O)OCC1C2CC[C@H]3C(OCc4ccc(F)cc4C(F)(F)F)OC[C@]4(C)[C@H]3C2=C(CN4C(=O)OC(C)(C)C)[C@H](C)C1COC(C)=O (stereo partly drawn) -0.07
CC(=O)c1ccc(C(O)C2C=CC3C(=O)N(c4ccccc4)C(=O)C3N2Nc2ccc(C(C)C)cc2)cc1 (stereo not drawn) 0.248
CC(C)NC(=O)[C@@]1(C)c2ccccc2C(=O)N(Cc2ccccc2)[C@H]1c1ccc(CO)cc1 0.0062
CCCCC(O)C1C=CC2C(=O)N(c3ccccc3)C(=O)C2N1Nc1ccc([N+](=O)[O-])cc1 (stereo not drawn) 0.0204
Cc1ccc(S[C@]2(C(=O)NC3CC3)CC(=O)N(C(C)C)[C@@H]2c2ccc(CO)cc2I)cc1 0.717
COCCOC(=O)N1C(=O)[C@@]2(c3cc(C#CCC(C(=O)OC)C(=O)OC)ccc31)[C@H](C(=O)Nc1nc3ccccc3s1)[C@H]1C(=O)O[C@H](c3ccccc3)[C@H](c3ccccc3)N1[C@@H]2c1ccc(OCCO)cc1 1.7
COC(=O)C1=CC(CCCO)=CC(c2cccs2)N(Cc2cc3c(cc2Br)OCO3)C=C1C(=O)OC (stereo not drawn) 1.07
CN1C(=O)C2C(C1=O)C1C=C(c3ccc(CO)cc3)C2C(C2CC2)N1C (stereo not drawn) 0.017
COCCCNC(=O)[C@@H]1c2ccccc2C(=O)N(Cc2ccc(OC(F)(F)F)cc2)[C@H]1c1ccc(CO)cc1 0.16
COCCCNC(=O)[C@@]1(CCC(=O)OC(C)(C)C)COC(c2ccc(OCCCO)cc2)=N1 0.192
O=C(O)[C@H](Cc1ccccc1)n1cc(C2(O)CCCCC2)nn1 -0.0467
CN(C)CCCC[C@@H]1NC(=O)[C@@H]2C[C@H](C(=O)NCCCCCCNC(=O)CS)[C@H](c3ccc(O)cc3)N2C1=O 0.237
COC(=O)[C@@]1(Cc2ccc(OC)cc2)[C@H]2c3cc(C(=O)N4CCCC4)n(CCn4cc([N+](=O)[O-])nc4C)c3C[C@H]2CN1C(=O)c1ccccc1 1.13
